Assay results taken from PubChem BioAssay (NCI).
About 83,000 compounds went through this panel and 20% of them were active in at least one assay; those are over-represented in the sample as a whole.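 Negative percent growth values reflect cell death: -40 means 40% of the cells present at the start died, and -100 means all died.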 Calls of active or inactive are those of the source.

test system: BT-549 breast; assay: NCI-60 one-dose screen, 48 h (100 = growth as untreated, 0 = no growth, -100 = all killed); conditions: 10 µM unless noted
Procedure: Growth inhibition of the BT-549 human tumor cell line is measured as a screen for anti-cancer activity. Cells are grown in 96 well plates and exposed to the test compound for 48 hours. Compounds are tested at a single concentration, which is 10^-5 M for most compounds. The reported endpoint is percent growth (GI% or GIPRCNT), where numbers from 0 - 100% represent growth inhibition, and numbers from -100% - 0 represent cell death. For example, a value of 40 represents 60% growth inhibition. A value of 0 means no net growth occurred over the course of the experiment. A value of -40 indicates 40% of cells at the beginning of the experiment died by the end of the experiment. A value of -100 means all cells are dead at the end of the experiment.
NCI-60 Human Tumor Cell Lines Screen was performed using the standard one-dose NCI protocol, which is described in more detail at https://dtp.cancer.gov/discovery_development/nci-60/default.htm.
Compounds with GIPRCNT values below 10 were considered active. Activity score was based on GIPRCNT using the following formula: […]
Score is 0 for GIPRCNT values of 100 or above, 50 for GIPRCNT values of 0, and 100 for GIPRCNT values of -100.

Row | Compound | growth
1 | COC(=O)CCc1c[nH]c2ccc(N(CCCl)CCCl)cc12 | 57.4% (inactive)
2 | O=C(c1ccccc1O)c1[nH]c(Cl)c(Cl)c1-n1c(C(=O)c2ccccc2O)cc(Cl)c1Cl | -5.5% (active)
3 | CC[C@H](C)[C@H](NC(=O)[C@H]1CCCCN1C)C(=O)N(C)[C@H](C[C@@H](OC(C)=O)c1nc(C(=O)NC23CC(C(=O)OC)(C2)C3)cs1)C(C)C | -39.2% (active)
4 | Cc1cccc(N2CCN(C(C)C#N)CC2)c1 (stereo not given) | 92.4% (inactive)
5 | CC[C@H](C)[C@@H]([C@@H](CC(=O)N1CCC[C@H]1[C@H](OC)[C@@H](C)C(=O)N[C@H](C)[C@@H](O)c1ccccc1)OC)N(C)C(=O)[C@@H](NC(=O)[C@@H](NC)C(C)C)C(C)C | 6.48% (active)
6 | CC[C@H](C)[C@H](NC(=O)[C@H]1CCCCN1C)C(=O)N(C)[C@H](C[C@@H](O)c1nc(C(=O)N[C@@H](Cc2ccccc2)C[C@H](C)C(=O)O)cs1)C(C)C | 88.5% (inactive)
7 | Cc1ccc(S(=O)(=O)F)cc1C(=O)O | 111% (inactive)
8 | CC1=C(CCCOC(=O)[C@H](N)CC(C)C)C2=C(C)C3(CC3)[C@@](C)(O)C(=O)C2=C1 | -9.68% (active)
9 | N/C(=N/N=C/c1ccncc1)N[N+](=O)[O-] | 89.6% (inactive)
10 | CN1CCCCC1C(C)(O)c1ccccc1 (stereo not given) | 87.4% (inactive)
11 | CCCCCCCOC(C(=O)OCCN(CC)CC)(c1ccccc1)c1ccccc1 | 88.3% (inactive)
12 | [Cl][Hg][c]1cc[c]([Hg][Cl])o1 | 14% (inactive)
13 | CN1C(=O)C(=Cc2cn(CCCCCCn3c4ccccc4c(=O)c4ccccc43)c3ccccc23)C(=O)N(C)C1=O | 91.2% (inactive)
14 | COC1CC2c3ccccc3C1C(C)=[N+]2C (stereo not given) | 87.4% (inactive)
15 | COC(=O)CC12CC(NC(=O)c3csc([C@@H](C[C@H](C(C)C)N(C)C(=O)[C@@H](NC(=O)[C@H]4CCCCN4C)C(C)C)OC(C)=O)n3)(C1)C2 | -19.8% (active)
16 | COC(=O)CCC1=C(C)c2cc3[n-]c(cc4nc(cc5[n-]c(cc1n2)c(CCC(=O)OC)c5C)C=C4C)cc3C.[Cd+2] | -31.9% (active)
17 | CCOC(=O)CCC(NC(=O)C(Cc1ccc(N(CCCl)CCCl)cc1)NC=O)C(=O)OCC (stereo not given) | 69.6% (inactive)
18 | CC1=C2[C@@H](CC1)[C@]1(C)O[C@@](C(C)C)(C[C@H]1O)[C@H]2OC(=O)C1CC1c1ccccc1 (stereo not given in full) | 81.4% (inactive)
19 | Cn1cc(C2=C(c3cn(C4CCN(Cc5ccccn5)CC4)c4ccccc34)C(=O)NC2=O)c2ccccc21 | 78.3% (inactive)
20 | COC(=O)[C@@H](C)C[C@H](Cc1ccc(F)cc1)NC(=O)c1csc([C@@H](C[C@H](C(C)C)N(C)C(=O)[C@@H](NC(=O)[C@H]2CCCCN2C)C2CC2)OC(C)=O)n1 | -0.522% (active)

Row | Compound | growth
21 | CC12CCC3C(CCC4Cc5[nH]c6ccccc6c5CC43C)C1CCC2O (stereo not given) | 60.4% (inactive)
22 | C=C1C[C@](OC)([C@H](O)C(=O)N[C@@H](OC)[C@@H]2C[C@@H](O)C(C)(C)[C@@H](C[C@@H](COC)OC)O2)O[C@H](C)[C@@H]1C | -59.9% (active)
23 | COc1ccc(/C(C)=C(\c2ccc(OCCN3CCOCC3)cc2)c2ccc(OC(=O)Cc3ccccc3)cc2)cc1 | 108% (inactive)
24 | CC1=C([Te]c2ccc(O)cc2)C(=O)c2ccccc2C1=O | -1.32% (active)
25 | O[C@H](CN1CC1)[C@@H](O)CN1CC1 | 81.9% (inactive)
26 | O=C(O)C1C(C(=O)O)C2(Cl)C(Cl)=C(Cl)C1(Cl)C2(Cl)Cl.[Hg] (stereo not given) | 88.1% (inactive)
27 | COc1cc(C=Nc2cccc(Br)c2)ccc1N(CCCl)CCCl | 85.5% (inactive)
28 | COC(=O)[C@@H](C)C[C@H](Cc1ccccc1)NC(=O)c1csc([C@@H](C[C@H](C(C)C)N(C)C(=O)[C@@H](NC(=O)[C@H]2CCCCN2C)C(C)C)OC(C)=O)n1 | -20.5% (active)
29 | CCn1nccc1NC(=O)C(=O)c1cn(Cc2ccc(F)cc2)c2cccc(OC)c12 | 86.1% (inactive)
30 | CCC(C)(C)[C@H](NC(=O)[C@H]1CCCCN1C)C(=O)N(C)[C@H](C[C@@H](OC(C)=O)c1nc(C(=O)N[C@@H](Cc2ccccc2)C[C@H](C)C(=O)O)cs1)C(C)C | -34.7% (active)
31 | ClCCN(CCCl)c1ccc(/C=N/Nc2ncnc3nc[nH]c23)cc1 | 95% (inactive)
32 | COC(=O)[C@@H](C)C[C@H](Cc1ccccc1)NC(=O)c1csc([C@@H](C[C@H](C(C)C)N(C)C(=O)[C@@H](NC(=O)[C@H]2CCCN2C)C2CC2)OC(C)=O)n1 | -9.2% (active)
33 | C/C(=C\c1ccn(-c2ccccc2N)n1)[C@@H]1C[C@@H]2O[C@]2(C)CCC[C@H](C)[C@H](O)[C@@H](C)C(=O)C(C)(C)[C@@H](O)CC(=O)O1 | 15% (inactive)
34 | CCOC(=O)C(Cc1ccc(N(CCCl)CCCl)cc1)NC(=O)C(CC(C)C)NC(C)=O (stereo not given) | 65% (inactive)
35 | Cc1ccc(S(=O)(=O)C(Cl)(Cl)Cl)cc1 | 92.1% (inactive)
36 | COc1ccc(/C=C\c2cc(OC)c(OC)c(OC)c2)cc1OCC(=O)Nc1nc2ccc(OC(F)(F)F)cc2s1 | 58.7% (inactive)
37 | CC1=C(CCCNS(C)(=O)=O)C2=C(C)C3(CC3)[C@@](C)(O)C(=O)C2=C1 | -31% (active)
38 | CC(C)(C)N1CC1C#N (stereo not given) | 103% (inactive)
39 | CC[C@H](C)[C@H](NC(=O)N[C@@H](C)c1ccccc1)C(=O)N(C)[C@H](C[C@@H](OC(C)=O)c1nc(C(=O)N[C@@H](Cc2ccccc2)C[C@H](C)C(=O)OC)cs1)C(C)C | 10.5% (inactive)
40 | CC(=O)O[C@H]1C(=O)[C@@]2(C)[C@H]([C@H](OC(=O)c3ccccc3)[C@]3(O)C[C@H](OC(=O)[C@H](OC(=O)OCC4COC(C)(C)O4)[C@@H](NC(=O)c4ccccc4)c4ccccc4)C(C)=C1C3(C)C)[C@]1(OC(C)=O)CO[C@@H]1C[C@@H]2O (stereo not given in full) | 38.2% (inactive)
